Compound activity from PubChem BioAssay.
Hits are enriched below; roughly 2.3% of the tested compounds scored in any of these assays.
M1 ag parental – counter-screen for M1 agonists: effect in parental CHO-K1 cells. Fluo-8 calcium fluorescence; scaled to maximal ATP response, vehicle zero. activation, % at 3 µM. actives 0.48% (n = 360,000). AID 602248; in the data active = activation above about 15%;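 also: untransfected CHO-K1 host cells lacking M1 receptor as counterscreen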
CHO-K1 Ca antag – nonselective inhibitor or artifact in parental CHO-K1 cells. ATP-induced calcium, Fluo-8 fluorescence. inhibition, % at 3 µM. actives 0.6% (n = 360,000);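 active = inhibition above a per-plate cutoff, the plate's mean sample inhibition plus 3 SD, cut at about 24% in these data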;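 also: 0% = DMSO plus EC80 ATP and 100% = DMSO alone without ATP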
M1 PAM parental – nonselective activator or artifact in parental CHO-K1 calcium assay | ATP EC20, Fluo-8 calcium fluorescence; 0% at ATP EC20, 100% at ATP max | activation, % at 3 µM | actives 0.02% (n = 360,000) | AID 602247;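 active = activation above the run cutoff, the mean activation of all test compounds plus 3 SD, cut at about 40% in these data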;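 also: peak over basal fluorescence ratio in a 140 s read after ATP addition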
M1 antag – blocks human M1 muscarinic receptor; P11229; CHO-K1 hM1, Fluo-8 calcium fluorescence, ACh EC80 antagonist; inhibition, % at 3 µM; actives 1.3% (n = 360,000); AID 588852;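 active = percent inhibition above its own plate's cutoff, namely the mean of that plate's compound wells plus 3 SD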;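 also: peak over basal fluorescence ratio during 140 s after agonist addition; 0% = ACh EC80 plus DMSO and 100% = DMSO alone without agonist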
Target sequence (P11229 whole entry, looked up): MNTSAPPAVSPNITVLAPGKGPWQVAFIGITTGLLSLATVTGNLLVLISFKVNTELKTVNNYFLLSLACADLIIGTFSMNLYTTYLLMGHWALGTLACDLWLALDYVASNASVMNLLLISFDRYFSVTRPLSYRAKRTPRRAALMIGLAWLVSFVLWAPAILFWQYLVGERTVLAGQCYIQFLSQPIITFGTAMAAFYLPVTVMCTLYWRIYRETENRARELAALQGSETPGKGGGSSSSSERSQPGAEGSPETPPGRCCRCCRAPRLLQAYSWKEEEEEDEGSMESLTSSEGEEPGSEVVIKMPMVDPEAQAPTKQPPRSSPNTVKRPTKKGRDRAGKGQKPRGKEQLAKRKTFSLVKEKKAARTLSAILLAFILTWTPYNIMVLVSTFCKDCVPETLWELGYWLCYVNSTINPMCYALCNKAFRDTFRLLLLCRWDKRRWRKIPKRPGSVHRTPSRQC
CHRM1 agonist – agonists of human M1 muscarinic receptor; activation, % at 3 µM; AID 588814; actives 0.33% (n = 360,000); CHO-K1 hM1, Fluo-8 calcium fluorescence, agonist mode; 0% DMSO, 100% acetylcholine EC100;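 active = activation above the run's mean compound activation plus 3 SD, cut at about 16% in these data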;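 also: peak over basal fluorescence ratio within a 140 s kinetic read after compound addition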
CHRM1 PAM – potentiates human M1 receptor response to acetylcholine; actives 0.088% (n = 360,000); P11229; CHO-K1 hM1, Fluo-8 calcium fluorescence, ACh EC20; 0% = ACh EC20, 100% = maximal ACh; activation, % at 3 µM; in the data active = activation above about 19%, passing the limit was not always enough
* marks the source's active call; other numbers are inactive results; . = no result shown.

SMILES	M1 ag parental	CHO-K1 Ca antag	M1 PAM parental	M1 antag	CHRM1 agonist	CHRM1 PAM
COc1ccc(/C=N/N=C2/NC(=O)C(CC(=O)O)S2)cc1OS(=O)(=O)c1ccccc1 (stereo unspecified)	0	-8	3	-6	-2	4
Cc1ccccc1C1c2[nH]c3ccccc3c2CCN1Cc1cccn1-c1ncccn1 (stereo unspecified)	0	-4	-14	66*	-6	-26
CCOC(=O)C1(Cc2cccc(OC)c2)CCN(C/C=C/c2ccccc2)CC1	5	0	-1	10	-5	-8
O=C(N/N=C/c1cccc2ccccc12)c1cccnc1	2	-4	15	-13	-2	10
COc1ccc(S(=O)(=O)N2CCC3CC2c2cc(N4CCOCC4)ccc23)cc1 (stereo unspecified)	0	-10	11	-7	-4	4
Cc1ccc(C)c(NC(=O)Nc2ccc3c(c2)OCO3)c1	0	29*	-15	-16	-4	12
CC(CNS(=O)(=O)c1ccc2c(c1)NC(=O)CCS2)c1ccccc1 (stereo unspecified)	18*	2	5	-5	0	2
COc1ccc(NC(=O)c2cc(C3CCCCN3S(C)(=O)=O)on2)c(C)c1 (stereo unspecified)	1	28*	-17	-14	3	13
CCOC(=O)[C@]12CCCC=C1N(Cc1cccc3ccccc13)C(=O)[C@H](CC(=O)NCCCCc1ccccc1)C2	1	-18	12	.	.	.
Cc1c(OCC(=O)NCCN2CCOCC2)ccc2c1oc(=O)c1ccccc12	17*	1	-17	7	3	-5
O=S(=O)(c1ccc(Oc2ccc(S(=O)(=O)N(CCO)CCO)cc2)cc1)N(CCO)CCO	0	-2	17	-6	-5	12
CC(C)CC(O)(c1ccccc1)C(CN1CCOCC1)c1ccccc1 (stereo unspecified)	0	-16	10	-3	-3	1
Cc1cc(C(=O)O)ccc1-c1ccc(/C=C2\SC(=O)N(CC(=O)Nc3ccc4c(c3)OCO4)C2=O)o1	6	27*	-7	10	2	-3
Cc1ccc(C(C)C)c(OCCn2ccnc2C)c1	1	6	-12	99*	-10	-30
COc1cc(CN2C(=O)C(C)ON=C2c2cccs2)cc(OC)c1 (stereo unspecified)	0	-3	9	-14	-5	8
CC1(c2nnnn2Cc2ccccc2)CCC(=O)N1CCOc1ccccc1 (stereo unspecified)	0	-2	5	.	.	.
CCN(CC)c1ccc2cc(C(=O)c3cccs3)c(=O)oc2c1	74*	40*	-1	60*	131*	-36
COc1ccc(S(=O)(=O)N(C)C[C@@H]2OCc3cnnn3CCCC(=O)N([C@@H](C)CO)C[C@@H]2C)cc1	1	-6	19	-38	5	28*
COc1ccc(C)cc1NC(=O)C(OC(=O)CNC(=O)c1cccc(F)c1)c1ccccc1 (stereo unspecified)	0	31*	-16	-4	-7	11
O=C(CC[C@H]1O[C@@H](n2ccc(=O)[nH]c2=O)[C@H](O)[C@@H]1O)N[C@@H](Cc1ccccc1)C(=O)NCc1ccccc1	0	11	-1	10	-5	-2
COc1ccc(S(=O)(=O)Nc2ccc(Cc3ccncc3)cc2)cc1OC	12	11	-10	2	-7	-4
CC1(OC(=O)C2CCCC2)C(=O)C=C2C=C(c3ccsc3)N(CC3CC3)C=C2C1=O (stereo unspecified)	0	7	-11	67*	-13	-39
CCOC(=O)C1(C)CCN1C(=O)c1cccc(C(F)(F)F)c1 (stereo unspecified)	0	-1	3	-16	-2	6
O=C(O)CCC1C(=O)NC(=O)CC1c1ccccc1 (stereo unspecified)	0	-7	-3	-7	-3	5
Cc1cccc(OCC(=O)Nc2ccc3c(c2)nc(CCN2CCCCC2)n3C)c1	1	1	-3	11	-6	-9
COc1ccc(C(=O)C2CCCN(Cc3cnc(N4CCOCC4)s3)C2)cc1F (stereo unspecified)	29*	-5	15	-16	0	0
CCOP(=O)(OCC)C(NC(=O)Nc1ccc(Cl)cc1)c1ccccc1 (stereo unspecified)	2	-4	24	4	-5	4
CCCc1nc2nc(C)c(NS(=O)(=O)c3ccc(C)c(C)c3)c(=O)n2[nH]1	0	-8	4	-12	-4	3
